# Experimental data: PubChem BioAssay (NCATS)
# Results filed as inconclusive are left out. A call without a number means that no potency is given here. Activity calls are given as the source filed them. The call rests on the fitted dose curve; in most records, active means well fitted cell-killing curve with a large enough effect in the repeat runs; inconclusive means weak or mixed curves, or effect the other way; inactive means flat fitted curve, though single readings scatter.
# Experiment: qHTS assay for small molecule antagonists of the retinoid-related orphan receptor gamma (ROR-gamma) signaling pathway - cell viability counter screen (AID 720652);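 further: compound exposure lasted 16 hr before ATP read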
# Conditions: RORgamma reporter cell line viability counter screen; series mostly up to 92.2 µM
# From the text: National Center for Advancing Translational Sciences [NCATS]
# NIH Chemical Genomics Center [NCGC]
# National Institutes of Environmental Health Sciences [NIEHS]
# National Toxicology Program [NTP]
# Nuclear steroid hormone receptors are involved in many biological processes including inflammatory responses, cell proliferation, and apoptosis. Environmental factors or compounds disrupting these nuclear receptor pathways and gene expression may promote susceptibility to immunotoxicants and autoimmune diseases. One important group of these expression factors are the retinoid-related orphan receptors. To assess compounds that may interfere with the retinoid-related orphan receptor gamma (ROR-gamma) transcription factor, a cell-based luciferase assay was used.
# The CHO cell-based assay utilizes a TET-inducible ROR expression factor and ROR response element-LUC reporter gene. Reporter activity was induced using doxycycline and measured after 16hr incubation. Luminescence was read using Viewlux (PerkinElmer), where a decrease in reporter activity would show a decrease in luminescence. The cytotoxicity of the compounds against ROR response-Luc reporter gene cell line was quantified by measuring the intracellular ATP content.
# 1,000 cells in 4 uL/well were dispensed into white wall/solid bottom 1536-well plates using a Multidrop Combi (Thermo Scientific) dispenser. Following incubation at 37 C and 5% CO2 for 5 hr, 23 nL compound or DMSO vehicle were transferred by a pin tool, then the plates were treated with 1 ul doxycycline to induce reporter gene activity. After 16 hr incubation at 37 C and 5% CO2, 5 uL/well of CellTiter-Glo reagent (Promega) was then added to each plate using a Flying Reagent Dispenser and incubated at room temperature for 30 min. The luminescence intensity was quantified on a ViewLux plate reader (PerkinElmer).
row,Compound,Potency
1,CCNS(=O)(=O)c1ccc(C)cc1,inactive
2,CCOCCO,inactive
3,Cc1c(N)cccc1N,inactive
4,O=C(O)c1ccc(CO)o1,inactive
5,Nc1ccc(F)cc1F,inactive
6,CCC=O,inactive
7,CCCCC=O,inactive
8,CNc1ccccc1,inactive
9,O=Cc1ccc(C(=O)O)cc1,inactive
10,C[C@@H]1CC2(OC[C@]3(C)O[C@H]23)O[C@H]2C[C@@]3(C)[C@@H]4CC[C@H]5C(C)(C)C(O[C@@H]6OC[C@@H](O)[C@H](O)[C@H]6O)CC[C@@]56C[C@@]46CC[C@]3(C)[C@@H]12 (stereo not given in full),inactive
11,O=[N+]([O-])c1ccc2nc[nH]c2c1,inactive
12,OC1CCCC1,inactive
13,CCCCCCCCCCCCC1CO1 (stereo not given),inactive
14,C/C=C1\CC2C=CC1C2 (stereo not given),inactive
15,N#Cc1ccccc1,inactive
16,Cc1cccc(C(=O)O)c1,inactive
17,CC(C)=CCC/C(C)=C/C=O,inactive
18,O=C1NC(=O)c2cc([N+](=O)[O-])ccc21,inactive
19,CN(C)c1cccc(O)c1,inactive
20,C(=C/c1ccccc1)/c1ccccc1,inactive

row,Compound,Potency
1,CC=C(Cl)Cl,inactive
2,CCCCN(CCO)CCCC,inactive
3,CC(=O)Nc1cccc(N)c1,inactive
4,Cc1ccco1,inactive
5,O=[N+]([O-])c1cccc(C(F)(F)F)c1,inactive
6,CC(C=O)Cc1ccc(C(C)(C)C)cc1 (stereo not given),inactive
7,Nc1cccc(O)c1,inactive
8,CCN(Cc1ccccc1)c1ccccc1,inactive
9,CCCCCCCCN,inactive
10,CCCOCC(C)OCC(C)O (stereo not given),inactive
11,CCCCC(=O)N(C)C,inactive
12,Nc1cc([N+](=O)[O-])ccc1C(=O)O,inactive
13,CCCC(Cl)CCCC(Cl)CCC(Cl)CCC(Cl)CCC(Cl)CCCC(Cl)CCC (stereo not given),inactive
14,CC1CCCO1 (stereo not given),inactive
15,Nc1cc(S(=O)(=O)O)ccc1O,inactive
16,Cc1ccc2c(c1[N+](=O)[O-])C(=O)c1ccccc1C2=O,inactive
17,CCCCC(CC)COC(=O)CCCCC(=O)OCC(CC)CCCC (stereo not given),inactive
18,C1CCCC1,inactive
19,CCc1ccccc1O,inactive
20,O=C(O)c1ccccc1C(=O)O,inactive
